The list is not random: actives were taken first. Their share in the collection is about 5.7%.
B2AR arrestin = recruits beta-arrestin to the human beta2-adrenergic receptor. P07550. beta-arrestin recruitment to beta2AR, cell-based reporter. Potency, µM (series often up to 46.1 µM), for the others: top-dose activation, actives largely listed as activators. 330,000 tested, 0.02% active;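 also: 0% = DMSO controls and full agonism = EC100 isoproterenol or metaproterenol; nearly all actives have a fitted effect of over 65% in size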
NPSR antagonist = antagonists of human neuropeptide S receptor cAMP signaling; CHO-NPSR cells, cAMP TR-FRET, antagonist mode; Potency, µM (doses to about 38.3 µM), inactives show top-dose activity change, negative = inhibition, most hits filed as inhibitors; 220,000 tested, 1% active; Q6W5P4; also: nearly all actives have a fitted effect of over 50% in size
Target sequence (Q6W5P4 whole entry, looked up): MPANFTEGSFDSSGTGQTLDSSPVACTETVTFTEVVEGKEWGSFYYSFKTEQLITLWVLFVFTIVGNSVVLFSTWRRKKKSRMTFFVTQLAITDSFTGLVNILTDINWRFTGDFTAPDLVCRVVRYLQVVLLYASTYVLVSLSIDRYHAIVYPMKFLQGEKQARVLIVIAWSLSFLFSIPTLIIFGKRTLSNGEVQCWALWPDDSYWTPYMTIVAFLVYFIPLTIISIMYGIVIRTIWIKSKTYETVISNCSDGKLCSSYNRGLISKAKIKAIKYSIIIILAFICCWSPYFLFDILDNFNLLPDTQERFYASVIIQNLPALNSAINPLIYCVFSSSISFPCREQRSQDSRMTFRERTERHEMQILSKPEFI
RORg inh = inhibitors of mouse ROR gamma transcriptional activity. P51450. Drosophila S2 Gal4-RORgamma UAS-luciferase reporter, 20 h. Potency, µM (top dose mostly 53.6 µM), for the others: at the top dose activity change, negative = inhibition, hits mostly inhibitors. 310,000 tested, 5.4% active; also: nearly all actives have a fitted effect of over 60% in size
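Luminescence from a UAS-regulated Photinus luciferase reporter in stably transfected Drosophila Schneider cells is measured; decreased signal marks ROR gamma inhibition. Fusion expression is induced by 700 uM copper sulfate for 20 hr.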
VP16 counter = inhibits Gal4-VP16 luciferase reporter, ROR gamma counter-screen; Drosophila S2 Gal4-VP16 UAS-luciferase, luminescence, 20 h; Potency, µM (doses to about 53.6 µM), for the others: at the highest dose activity, negative = inhibition, usual class: inhibitors; 310,000 tested, 3.5% active; AID 2546;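 also: Gal4-VP16 expression switched on by copper sulfate through the metallothionein promoter; nearly all actives have a fitted effect of over 50% in size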
Active calls of the source: *; ? = inconclusive; · = no result shown; [ ] = remark or other dose. Calls follow the shape of the dose curve; as a rule, active = well fitted curve in the direction sought with a large enough effect; inconclusive = small, poorly fitted or top-dose-only effect, or another doubt; inactive = no such curve, though single readings can be large; an effect the other way counts as inactive or inconclusive. Unless noted, % is scaled to controls: 0 for no effect and ±100 for the full control effect; potency is read from the fitted curve at half-maximal effect.

SMILES	B2AR arrestin	NPSR antagonist	RORg inh	VP16 counter
CCNC(=S)N/N=C/c1cccc(/C=N/NC(=S)NCC)c1	-1%	21%	?	-22%
CCCCC/C=C\C/C=C\C/C=C\CCCCCCC(=O)NCCCC(=O)O	·	·	3%	-2%
CCOC(=O)c1[nH]c2ccc(Cl)cc2c1NC(=O)/C=C/c1ccc2c(c1)OCO2	1%	-2%[46.1 µM]	?	4.5µM*
CCOC(=O)c1sc2nc(CC(=O)OC)nc(N3CCN(c4ccc(OC)cc4)CC3)c2c1C	-1%	32µM*	-2%	1%
CC1CCN(c2ccccc2NC(=S)NC(=O)c2cccs2)CC1	-1%	?	2.2µM*	6.3µM*
NS(=O)(=O)c1ccc(NC(=S)NNC(=O)CCC(=O)Nc2ccccc2Cl)cc1	0%	·	-24%	5%
Cc1nc(-c2ccc(NC(=O)c3ccco3)cc2)cs1	0%	·	3.5µM*	4.5µM*
COc1ccc(CNC(=O)CSc2nn3c(=O)c(C(C)(C)C)nnc3s2)cc1OC	0%	-36%	3.5µM*	2%
Cc1cc(N/N=C/c2cccc(Cl)c2)nc(NCc2ccccc2)n1	-3%	?	?	?
CC[C@@H]1C/C=C\Cc2ccccc2[C@@H](C(=O)C[C@H](O)CC(C)=O)OC1=O	-1%	·	·	·
FC(F)Oc1ccc(NC(=S)Nn2cnnc2)cc1	0%	12%	-25%	-14%
COc1ccc(/C=N\NC(=O)c2ccc(F)cc2)cc1COc1ccccc1C(N)=O	-1%	·	7%	8%
c1ccc(CN2CCN(c3nc(-c4ccccc4)nc(-n4ccnc4)n3)CC2)cc1	0%	?	14µM*	?
S=C(Nc1ccc(Br)cc1)NC1CCCC1	0%	-11%	6.3µM*	10µM*
CCN(CC(=O)Nc1cccc(S(=O)(=O)N2CCCC2)c1)CC(=O)Nc1ccccc1OC	-1%	-12%	11µM*	-3%
CC(=O)N/N=C/c1ccc([N+](=O)[O-])o1	·	·	?	3.5µM*
O=C(NC(NCc1ccccn1)(C(F)(F)F)C(F)(F)F)c1ccco1	0%	10%[46.1 µM]	10µM*	-15%
O=C(NC(=S)Nc1cc([N+](=O)[O-])ccc1O)c1cccnc1	0%	-16%	2µM*	13µM*
Cc1cccc(NC(=O)c2nc[nH]c2C(=O)N[C@@H](Cc2ccccc2)C(=O)OC(C)(C)C)c1	0%	?	3.2µM*	7.1µM*
S=C(NCc1ccccc1)NNc1ccccc1	?	-2%	1.4µM*	3.2µM*
O=C(NNC(=O)c1ccccc1OCc1ccccc1)c1ccccc1O	0%	·	6.3µM*	11µM*
CCc1cccc(CC)c1NC(=S)/C(=C(\[O-])c1ccc(Cl)s1)[n+]1ccccc1	0%	-23%	?	-7%
CCC(C)NC(=S)Nc1ccc(C(=O)OC)cc1 (stereo not drawn)	0%	-1%	7.1µM*	?
CCn1c(C)nc2cc(C(=O)NNC(=S)Nc3ccccc3OC)ccc21	0%	-14%	13µM*	-22%
NC(=S)Cc1nc(-c2ccc(Cl)cc2)cs1	0%	3%	5µM*	?
SMILES	B2AR arrestin	NPSR antagonist	RORg inh	VP16 counter
CN(C)C1=NCCN1CC1CCCCC1	4%	·	·	·
Cc1cc(C)c(NC(=S)NCCCSC2CCCCC2)c(C)c1	0%	-39%	2µM*	?
COc1ccccc1/C=N/NC(=S)NCc1ccco1	4%	-26%	2µM*	11µM*
CC(=O)OC1CC[C@]2(C)C(CC(OC(C)=O)[C@@]3(C)C4=CC(=O)OC(c5ccoc5)[C@]4(C)CCC23)C1(C)C (stereo partly drawn)	·	·	13µM*	-1%
COc1cc(/C=C\c2ccc(OC)cc2OC)cc(OC)c1	·	·	?	-15%
OCC[C@@H]1C[C@H](O)[C@@H](O)[C@]2(CCc3ccccc3CO2)O1	0%	·	-13%	-13%
CC(=O)O[C@H]1C[C@@]2(C)[C@@H](C[C@@H](O)[C@H]3[C@@]4(C)CC[C@@H](O)[C@@H](C)[C@@H]4CC[C@@]32C)/C1=C(\CCC=C(C)C)C(=O)O	0%	·	·	·
Cc1ccc2oc(=O)c3c4cc(O)c(O)c(C)c4oc3c2c1	·	·	?	-16%
CCCCCCCN	·	·	-12%	1%
O=C(NNc1nc2c(F)cc(F)cc2s1)C1=COCCO1	0%	6%	8.9µM*	-27%
CN(C)c1ccc(/C=N/NC(=S)NCc2ccccc2)cc1	5%	-28%[46.1 µM]	0.45µM*	2.8µM*
COc1ccc(-c2cc(C3C4C=CCCC4(C)C(=O)N3Cc3ccccc3)ccc2F)cc1OC (stereo not drawn)	·	·	18%	-1%
CCN(CC)C(=S)S	·	·	?	3.5µM*
COC(=O)NC(/C(C(=O)OC)=C(\C)NCc1ccccc1)c1ccco1 (stereo not drawn)	·	·	15%[10 µM]	-10%[10 µM]
CCCn1c(=O)c(C(=O)NCc2ccc3c(c2)OCO3)c(O)c2ccccc21	0%	·	13µM*	?
Cc1cc(C)cc(-n2ncc3c2CCCC3NC(=O)C2(C(N)=O)CC2)c1 (stereo not drawn)	0%	·	23%	-16%
Cc1cc(C)cc(S(=O)(=O)Cc2noc(C(=O)NCc3ccccc3)c2C(=O)NCc2ccccc2)c1	0%	·	·	·
O=C(CSc1nc2cc(Cl)ccc2o1)NC1CC1	0%	·	·	·
Fc1cccc(NC(=S)Nc2ccc(Br)cc2)c1	0%	-1%[46.1 µM]	?	?
O=C(N/N=C/c1cccs1)c1ccc(-n2cccc2)cc1	0%	0%	6.3µM*	11µM*
CCNC(=S)Nc1ccc(Cl)cc1Cl	-2%	12%	11µM*	-13%
Cc1cccc(N(C(=O)c2ccco2)C(C(=O)NC2CCCC2)c2ccco2)c1C (stereo not drawn)	0%	·	17%	0%
COc1ccc(NC(=S)N2CCN(Cc3ccccc3)CC2)cc1	0%	12%	11µM*	16%[10 µM]
COc1ccc(Oc2ncc3nc(-c4cccs4)c(=O)n(CCC#N)c3n2)cc1	·	·	-12%	-1%
Cn1cc(C(=O)c2ccc(Cl)cc2Cl)cc1C(=O)N/N=C(\N)COc1cccc(C(F)(F)F)c1	0%	-12%[46.1 µM]	2.2µM*	2µM*
CCS(=O)(=O)c1nc2ccccc2n1Cc1ccccn1	0%	21%	11%	9%
COc1cccc2c1OC(=O)CC2c1ccc(C)cc1 (stereo not drawn)	·	·	40%[96.6 µM]	3%[96.6 µM]
Cc1ccc(-n2cc[nH]c2=S)c(C)c1	0%	11%	10µM*	?
CCCCCCOC(=O)C1(O)CC2OC1(C)n1c3ccccc3c3c4c(c5c6ccccc6n2c5c31)C(=O)NC4 (stereo not drawn)	·	·	-6%[1.91 µM]	5%[1.91 µM]

Screening data deposited in PubChem by National Center for Advancing Translational Sciences (NCATS).
